Laboratory results published in article PMC5540273 (PLoS ONE, 2017).

What was measured:
Details in all cases: concentration: 1 μM, replicates: in singlicate; n = 1
PIM1 = system: PIM1
PIM2 = system: PIM2
PIM3 = system: PIM3
PIP5K1A = system: PIP5K1A
PIP5K1C = system: PIP5K1C
PIP5K2B = system: PIP5K2B
PIP5K2C = system: T1, PIP5K2C
T1 construct: gene PIP4K2C

PKAC-alpha = system: T2, PKAC-alpha
T2 construct: gene PRKACA

PKAC-beta = system: T3, PKAC-beta
T3 construct: gene PRKACB

PKMYT1 = system: PKMYT1
PKN1 = system: PKN1
PKN2 = system: PKN2
PLK1 = system: PLK1
PLK2 = system: PLK2
PLK3 = system: PLK3
PLK4 = system: PLK4
PRKCD = system: PRKCD
PRKCE = system: PRKCE
PRKCH = system: PRKCH
PRKCI = system: PRKCI
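Further: KINOMEscan kinase panel screen.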

SMILES	%Inh (PIM1) [%]	%Inh (PIM2) [%]	%Inh (PIM3) [%]	%Inh (PIP5K1A) [%]	%Inh (PIP5K1C) [%]	%Inh (PIP5K2B) [%]	%Inh (PIP5K2C) [%]	%Inh (PKAC-alpha) [%]	%Inh (PKAC-beta) [%]	%Inh (PKMYT1) [%]	%Inh (PKN1) [%]	%Inh (PKN2) [%]	%Inh (PLK1) [%]	%Inh (PLK2) [%]	%Inh (PLK3) [%]	%Inh (PLK4) [%]	%Inh (PRKCD) [%]	%Inh (PRKCE) [%]	%Inh (PRKCH) [%]	%Inh (PRKCI) [%]
Clc1cc(Cl)cc(Nc2ccnc(Nc3cc(Cl)cc(Cl)c3)n2)c1 [GSK175726]	20	0	0	9	39	7	26	10	0	8	31	0	0	3	1	78	7	13	22	15
Cc1cccc(-c2nc(C)cc(Nc3ccncc3)n2)n1 [GSK257997]	19	0	37	0	39	7	0	3	17	12	0	0	5	0	0	1	15	0	5	12
COC(=O)c1c(-c2ccccc2)c2cc(C(=O)O)ccc2c(=O)n1Cc1ccccc1	0	0	0	18	17	22	13	0	24	0	0	0	0	12	0	11	0	0	4	0
COc1ccc(Nc2nccc(-c3cccc(NC(=O)c4cc5cc(F)ccc5[nH]4)c3)n2)cc1 [GSK1229782]	36	0	30	0	15	12	81	15	21	6	0	0	24	0	0	4	42	43	20	32
Cl.Oc1ccc(-c2nc(-c3ccccc3)[nH]c2-c2ccncc2)cc1 [SB-428218]	44	0	42	72	49	0	58	0	16	14	0	0	0	0	0	0	0	33	0	12
CS(=O)(=O)c1ccc(-c2nc3n(c2-c2ccncc2)CCC3)cc1 [SKF-105942]	0	0	0	4	13	21	7	0	0	0	8	0	0	22	0	11	0	18	1	2
CC1=C(C(=O)Nc2cc3cn[nH]c3cc2F)C(c2ccc(C(F)(F)F)cc2)CC(=O)N1 (stereo not shown) [GSK429286]	0	0	0	0	10	17	11	45	60	17	56	0	0	0	0	0	0	0	0	19
COc1cc2ncn(-c3cc(OCC4CCCO4)c(C(N)=O)s3)c2cc1OC (stereo not shown) [GSK204607]	17	0	0	6	84	9	33	0	0	0	0	0	98.9	99.4	98.3	0	0	2	0	100
Cn1ccc2ncnc(Oc3ccc(NC(=O)Nc4ccccc4)cc3)c21	8	13	22	0	5	5	1	16	17	16	2	0	0	0	0	11	7	4	0	11
O=c1cc(N2CCOCC2)nc2n(Cc3cccc(Cl)c3Cl)ccn12 [GSK2286295]	4	0	5	0	16	2	0	16	5	2	0	0	10	0	0	0	0	0	20	48
CC(C)(C)c1ccc(C(=O)Nc2cn3cc(-c4cccnc4)ccc3n2)cc1	32	12	44	0	17	18	53	13	33	19	25	22	0	16	24	15	36	4	0	26
Cl.O=C(Nc1cccc(-c2nn3ncccc3c2-c2ccnc(Nc3cccnc3)n2)c1)c1c(F)cccc1F [GSK312879]	11	0	0	2	11	4	0	14	19	20	45	0	0	0	0	0	0	5	16	0
COc1cc2nccc(Nc3ccc(NC(=O)c4ccc(C)cc4)c(O)c3)c2cc1OC.Cl [GW440132]	0	0	0	0	50	0	4	12	0	4	0	0	0	0	0	13	24	0	17	12
CCn1c(-c2ccccn2)nc2cnccc21 [SB-736398]	0	0	0	6	34	7	32	92.9	6	0	0	11	0	0	0	0	0	10	0	30
